# Assay outcomes: PubChem BioAssay, several laboratories
# Anthrax LF prot: inhibitors of Bacillus anthracis lethal factor protease | P15917 | multiplex microsphere protease cleavage assay, LF | inhibition, % at 10 µM | 360,000 compounds, 0.12% hits; also: plate controls were buffer without enzyme for full effect and enzyme alone for no effect
# Bead autofluor: flagged as autofluorescent in microsphere protease counterscreen. compound autofluorescence counterscreen, microsphere flow cytometry; hits give high values. fluorescence intensity (no concentration beside the values). 360,000 compounds, 3.1% hits. AID 624483; in the data active = fluorescence intensity above about 16000; inconclusive = no clear call, values can overlap the other calls
# BoNT-F LC inh: inhibitors of Botulinum neurotoxin F light chain protease; Multiplex microsphere protease cleavage assay, flow cytometry; inhibition, % at 10 µM; AID 588497; 360,000 compounds, 0.22% hits; in the data active = inhibition above about 35%, passing the limit was not always enough; inconclusive = no clear call, values can overlap the other calls; also: plate controls were buffer without enzyme for full effect and enzyme alone for no effect
# BoNT A protease: inhibitors of Botulinum neurotoxin A light chain protease; AID 588499; multiplex microsphere protease substrate cleavage, flow cytometry; 360,000 compounds, 0.17% hits; inhibition, % at 10 µM; also: plate controls were buffer without enzyme for full effect and enzyme alone for no effect
# BJeLR lethal: BJeLR cell viability loss. BJeLR (HRASV12) viability, CellTiter-Glo ATP luminescence, 48 h. inhibition, % (concentration not given with the values). 300,000 compounds, 0.17% hits; in the data active = inhibition above about 50%; inconclusive = no clear call, values can overlap the other calls
# Active calls of the source: *; i = inactive; ? = inconclusive; / = not tested or not shown. Rows were chosen to be rich in hits. Some 3.5% of all compounds tested hit in one or more screens of this group. Rule as the data show it, unless noted: active = inhibition above about 30%; inconclusive = no clear call, values can overlap the other calls; inactive = below that.
SMILES,Anthrax LF prot,Bead autofluor,BoNT-F LC inh,BoNT A protease,BJeLR lethal
COc1cc(OC)cc(C2=Cc3ccccc3C(CC(=O)c3ccco3)N2c2ccc(-c3ccc(C(N)=O)cc3)cc2)c1 (configuration not stated),-3,4094,-6,3,/
COc1ccc(OCC(=O)Nc2cc(OC)cc(OC)c2)cc1,0,7744,-5,2,-13
O=C(NCc1ccco1)c1noc2c1CCCCC2,-8,16534*,-6,-2,-22
Cc1cc(=O)oc(C)c1C(=O)NCCc1ccccc1,3,2400,-5,0,4
Cc1cc(C)n(-c2nc3ccccc3nc2N2CCN(S(=O)(=O)c3ccc(F)c(C)c3)CC2)n1,11,7375,12,24,6
O=C(NCCc1cccc(Cl)c1)c1ccc(OC2CCN(Cc3ccccn3)CC2)cc1,-4,4417,-14,-2,19
C=C(C)C1CC=C(C)/C(=N/NC(=O)COc2ccc(C)cc2)C1 (configuration not stated),0,21182*,2,2,5
COCCNC(=O)C1(C)CCCN(Cc2noc(-c3ccccc3OC)n2)C1 (configuration not stated),-2,3966,-4,0,/
CC(NC1c2ccccc2-c2ccccc21)c1ccccc1 (configuration not stated),3,3652,-16,0,-4
O=C(Nc1ccc(-n2nncc2-c2ccco2)cc1)c1cc2ccccc2oc1=O,1,20140*,7,2,-6
COc1ccc(-n2c(=O)c(CCC(=O)N3CCC(C)CC3)nc3ccccc32)cc1,-7,3949,-1,1,/
Cc1ccccc1NC(=O)c1cccc(C(=O)Nc2ccccc2C)c1,-7,4155,?,4,-3
O=C1C=CC2=C3c4cc(O)c(O)cc4CC3(O)COC2=C1O (configuration not stated),-10,4165,-47,-8,/
O=C(COC(=O)C(Cc1ccccc1)NC(=O)c1cccs1)NCc1ccccc1 (configuration not stated),-1,?,-9,-5,/
OC1c2cc(Cl)cc(Cl)c2N=C2CCCN21 (configuration not stated),7,3804,-1,0,/
O=C(O)C1CC=CCC1C(=O)N1CCN(c2nc(-c3ccccc3Cl)c3cc(Br)ccc3n2)CC1 (configuration not stated),-8,16567*,-56,-3,/
Cc1nc(C(F)(F)F)ccc1C(=O)N1CCCC(C)(C(=O)O)C1 (configuration not stated),-8,2808,-2,0,/
CCn1c(SCC(=O)Nc2cccc(OC)c2)nnc1-c1ccc(Cl)cc1,3,21821*,3,?,-14
Cc1cccc(N(C(=O)c2cnc3n(c2=O)CCS3)C2CCCCC2)c1,2,22301*,2,2,0
Nc1c(NCCCN2CCOCC2)c2ccccc2oc1=O,2,21802*,-5,-4,-6
COc1ccccc1OCc1nnc(SCC(=O)N2CCCC2)o1,2,3915,13,2,-2
Cc1ccc(C(=O)CSc2nnc(C3CC3)n2C2CC2)s1,-3,3275,-2,1,/
O=C(c1cccs1)N1CCN(Cc2cccc([N+](=O)[O-])c2)CC1,3,2612,-3,1,-7
CC1(C)C2([N+](=O)[O-])CN3CC1([N+](=O)[O-])CN(C2)C31CCCC1,-2,17714*,-7,?,-1
CCOc1ccc(N(Cc2cc3ccc(C)cc3[nH]c2=O)S(=O)(=O)c2ccccc2)cc1,-2,4345,-2,2,-6
SMILES,Anthrax LF prot,Bead autofluor,BoNT-F LC inh,BoNT A protease,BJeLR lethal
COc1ccc(S(=O)(=O)N2Cc3ccccc3CC2C(=O)Nc2nccs2)cc1 (configuration not stated),-3,23488*,-5,-1,-5
CCOC(=O)c1sc(=S)n(-c2ccc(F)c(F)c2)c1N,0,21634*,-4,-5,-5
O=C(/C=C/c1ccc(-c2ccccc2)o1)c1ccccc1,31*,2583,14,63*,1
C=CCSc1ncccc1C(=O)NCc1ccc(C)cc1,-2,19941*,0,2,6
CCOCCn1c(COc2ccccc2)nc2ccccc21,0,3265,-3,0,8
Cc1noc(C)c1-c1ccc(C(=O)Nc2cccc(C(F)(F)F)c2)c2occc12,-2,3859,-2,0,/
CC(CCc1ccccc1)C(=O)NO (configuration not stated),1,23384*,2,0,-3
O=S(=O)(c1ccccc1)c1cnc(-c2cccnc2)nc1-c1ccc(Cl)cc1Cl,6,9846,4,1,15
CCn1nc(C)cc1C(=O)N1CCCC(N2CCN(Cc3ccc4c(c3)OCO4)CC2)C1 (configuration not stated),1,5874,1,-2,9
Cc1nnc(-c2cccc(Br)c2)c2cn(-c3cccc(Br)c3)nc12,1,34824*,12,8,3
CC(=O)c1cccc(S(=O)(=O)N(CCCO)Cc2cc3ccc(C)cc3[nH]c2=O)c1,0,24495*,-7,-6,1
COc1ccc2ncc(S(=O)(=O)c3ccccc3)c(N3CCN(c4ccccc4)CC3)c2c1,-2,2097,-1,1,-7
COc1ccc(NC(=O)CC2C(=O)N(c3cccc(OC)c3)C(=O)N2CCC(C)C)cc1 (configuration not stated),1,19759*,-1,4,-1
CCOC(=O)N1CCC(NC(=O)c2ccc3nc4ccccc4c(=O)n3c2)CC1,/,/,/,/,10
Cn1ccnc1Sc1nc(Nc2cccc(Cl)c2)nc(N2CCOCC2)n1,-4,22665*,-2,0,10
O=S(=O)(c1ccc(N2CCN(c3ccc(F)cc3)CC2)cc1)N1CCCC1,-4,9751,-6,0,-23
CCN(CC)S(=O)(=O)c1cc(C(=O)Oc2cccc(-c3cnc4ccccc4n3)c2)ccc1OC,-2,2256,-3,0,-12
CCOC(=O)C1CCN(C(=O)CCNC(=O)c2cc(OC)c(OC)c(OC)c2)CC1,-4,16426*,-1,-1,-10
COC(=O)CN(c1ccc2c(c1)OCO2)S(C)(=O)=O,1,24591*,-7,-3,2
CNC(=S)N1N=C(c2ccc(C)cc2)CC1c1ccc(Br)cc1 (configuration not stated),-2,23443*,0,0,-6
O=C(OCc1c(Cl)cccc1Cl)c1cccnc1Cl,-1,24071*,-5,?,-3
OC[C@@H]1CN(Cc2cccnc2)C[C@H](n2cnc3c(NC4CCCC4)ncnc32)O1,-5,2899,1,0,/
CC1(C(=O)NCc2cccc3ccccc23)CCN1Cc1cccc2c1OCO2 (configuration not stated),-1,3532,1,0,/
CCCNC(=O)c1cc(C2CCCCN2C(=O)OCC(C)C)on1 (configuration not stated),1,3923,-4,0,/
COC(=O)[C@@H]1Cc2c([nH]c3ccccc23)C(C)(C)N1C(=O)CCl,6,3477,7,0,91*
CCCCC(=O)Nc1ccc(C(=O)Nc2cccnc2)cc1,2,16977*,-5,-2,1
CCCn1nnnc1-c1cccc(Cl)c1,2,20165*,1,1,10
